# Pf growth 48h – Primary qHTS for delayed death inhibitors of the malarial parasite plastid, 48 hour incubation | P. falciparum luciferase growth in erythrocytes, 48 h | Potency, µM (doses to about 28.7 µM), without a hit: top-dose activity change, negative = inhibition, usual class: inhibitors | 5.9% of 310,000 active; note: potency is the fitted concentration of half-maximal effect; % is set by controls: 0 for no effect and ±100 for the full control effect
#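 Luciferase-expressing parasites in RBCs, 2% Hct / 0.1% parasitemia final; RPMI 1640 + 0.5% Albumax; 37 C, 5% CO2, one generation; luminescence read-out, lower signal = inhibition.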
# SARS PLpro yeast – qHTS of Yeast-based Assay for SARS-CoV PLP. S. cerevisiae expressing SARS-CoV PLpro, growth rescue. Potency, µM (titrated, usually from 32.9 µM), for the others: top-dose activity, positive = growth rescue, most hits filed as activators. 0.19% of 330,000 active; calls by dose curve; note: potency is the fitted concentration of half-maximal effect; 0% is about no effect; nearly all actives have a fitted effect of over 55% in size
# Pf growth 96h – Primary qHTS for delayed death inhibitors of the malarial parasite plastid, 96 hour incubation | P. falciparum luciferase reporter growth, 96 h | Potency, µM (titrated, usually from 28.7 µM), for inactives: at the top dose activity change, negative = inhibition, usual class: inhibitors | 6.9% of 320,000 active | AID 504834, 2011; note: potency is the fitted concentration of half-maximal effect; % is set by controls: 0 for no effect and ±100 for the full control effect
#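 P. falciparum expressing integrated firefly luciferase grown in erythrocytes (2% hematocrit, 0.05% parasitemia final) with compounds for 96 hours at 37 C, 5% CO2. Growth inhibition read as loss of luminescence after adding luciferase detection reagent.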
# Sm TGR block – qHTS Assay for the Inhibitors of Schistosoma Mansoni Peroxiredoxins | purified TGR, DTNB reduction, TNB absorbance 405 nm | Potency, µM (series often up to 114 µM), without a hit: at the top dose activity change, negative = inhibition, usual class: inhibitors | Schistosoma mansoni thioredoxin glutathione reductase (TGR), Q962Y6 | 3% of 360,000 active | AID 485364, 2010; note: potency is the fitted concentration of half-maximal effect; % is set by controls: 0 for no effect and ±100 for the full control effect; nearly all actives have a fitted effect of over 60% in size
#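 First, TGR (20 nM dispensed) and NADPH were mixed with compound. Second, a 15 min room-temperature incubation followed. Third, further NADPH and then DTNB were added to start the reaction. Finally, TNB absorbance was monitored kinetically.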
# HCV inh – qHTS Assay for Inhibitors of Hepatitis C Virus (HCV); Huh7.5.1 HCVcc-Cre infection, luciferase reporter, 44 h; Potency, µM (doses to about 41.8 µM), for the others: at the highest dose activity change, negative = inhibition, hits mostly inhibitors; 3.4% of 340,000 active; AID 651820, 2012; note: potency is the fitted concentration of half-maximal effect; % is set by controls: 0 for no effect and ±100 for the full control effect
#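 Luciferase read-out (15 sec integration) after a 15 min room-temperature substrate step quantifies HCVcc-Cre infection. Cells, 1,000 per well, had compound added 4 h post-plating, then virus at ~0.5 moi, and were cultured 44 h.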
# HCMV antiviral – qHTS Assay for inhibitors of the human cytomegalovirus (HCMV). HFF cells, HCMV-luciferase reporter, 72 h; stronger effect = lower value. activity change, negative = inhibition, % at 57.5 µM. 4.5% of 410,000 active. AID 1259415, 2018; in the data active = activity change below about -60%; inconclusive = no clear call, values can overlap the other calls; inactive = above about -39%; note: % is set by controls: 0 for no effect and ±100 for the full control effect
#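 Two-dose cell screen: HFF monolayers treated with compounds and infected with luciferase-expressing HCMV at 1 PFU/cell, 72 h at 37C, then lysed for luciferase measurement.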
# Starred values were filed as active, the others as inactive; ? = inconclusive; / = no result shown; [ ] = dose if it differs, or a comment. Rows were chosen to be rich in hits. Some 15% of all compounds tested hit in one or more screens of this group. Unless noted, calls come from the whole dose curve; as a rule, active = well fitted curve in the direction sought with a large enough effect; inconclusive = small, poorly fitted or top-dose-only effect, or another doubt; inactive = no such curve, though single readings can be large; an effect the other way counts as inactive or inconclusive.
SMILES,Pf growth 48h,SARS PLpro yeast,Pf growth 96h,Sm TGR block,HCV inh,HCMV antiviral
C[C@@H]1O[C@@H](O[C@@H]2[C@@H](O)[C@H](OCCc3ccc(O)c(O)c3)O[C@H](CO)[C@H]2OC(=O)/C=C/c2ccc(O)c(O)c2)[C@H](O)[C@H](O)[C@H]1O,/,-2%,/,/,14%,-5
COc1cccc(C2C(C#N)=C(N)Oc3cc(C)n(Cc4ccco4)c(=O)c32)c1 (configuration not stated),4%,4%,-17%,?,-9%,-27
COc1ccccc1/C=C/C(=O)c1cc(Br)ccc1OC(=O)c1ccco1,/,/,/,/,?,15
CC(=O)c1cccc(-c2cnc3c(NC=O)cc(-c4ccc(F)cc4)cn23)c1,/,/,/,/,/,1
CC1(C)Cc2c(c(-c3ccco3)[nH]c(=O)c2C#N)CS1,4%,6%,-5%,32µM*,6%,6
CCS(=O)(=O)N1CCC(C(=O)Nc2ccccc2OC)CC1,30%,2%,95%,0%,-7%,20
Cc1ccc(OCC(=O)Nc2ccccc2F)cc1C,73%,-1%,?,0%,10%,9
COc1ccc(/C=N\NC(=O)c2ccc(F)cc2)cc1COc1ccccc1C(N)=O,-3%,2%,?,28µM*,?,18
COC(=O)c1cc(S(=O)(=O)N(C)C2CCCCC2)cn1C,-4%,-4%,?,-10%,5%,-18
Cc1c(C(=O)N(C)CC(=O)Nc2cccc(F)c2)oc2c(Cl)cccc12,2.6µM*,-1%,1.5µM*,1%,?,-18
O=C(c1ccc2c(c1)N(Cc1ccc(Cl)cc1)C(=O)c1ccccc1S2=O)N1CCC(Cc2ccccc2)CC1 (configuration not stated),/,/,/,0%,/,?
CC(C)N1C(=O)c2ccccc2C1C(=O)NCCc1ccccc1 (configuration not stated),16%,0%,8.3µM*,-4%,3%,-1
COc1cc(/C=N/NC(=O)CCn2nnc3ccccc32)ccc1O,0%,21%,32%,-6%,9%,15
O=C(NCCCSc1ccccc1)c1cc(Br)ccc1O,11%,1%,-19%,7%,?,-79*
O=S(=O)(NCCc1csc(-c2cccnc2)n1)c1cc(F)ccc1F,-22%,-8%,?,-14%,-17%,-61*
CCN=C1SCC(=O)N1c1ccc(OC)cc1,11%,-1%,/,9%,14%,3
Cc1nn(C)cc1CN1CCCC(C(=O)c2ccc(-c3ccccc3)cc2)C1 (configuration not stated),-11%,0%,82%[1.15 µM],13%,4.5µM*,-66*
Cc1cc(Cl)ccc1NC(=O)CCC(=O)N/N=C/c1cccnc1,6%,-3%,?,?,7%,-68*
COc1ccc(OCC(=O)Nc2ccc3c(c2)nc(CCN2CCCCC2)n3C)cc1,?,2%,-28%,4%,-27%,?
CCOc1nc(SCCOc2ccccc2)nc(N(C)C)n1,-25%,-10%,13%,-2%,11µM*,-4
COc1ccc(NC(=O)N(Cc2cccs2)Cc2cc3cc4c(cc3[nH]c2=O)OCO4)cc1,?,13%,-11%,-3%,-5%,/
Cc1cccc(Nc2ccc(C(=O)N3CCOCC3)cn2)c1,-4%,2%,?,-12%,19%,-10
Cc1cc(Cl)ccc1OC(C)C(=O)Nc1ccc(S(=O)(=O)N2CCOCC2)cc1 (configuration not stated),/,/,/,/,11µM*,6
O=C(CSc1ncnc2ccccc12)c1ccc2c(c1)OCCO2,129%,-18%,52%,6%,?,?
CC1CCN(CCCNC(=O)c2cc(Sc3ccc(F)cc3)nc3ccccc23)CC1,/,/,/,-6%,/,-65*
SMILES,Pf growth 48h,SARS PLpro yeast,Pf growth 96h,Sm TGR block,HCV inh,HCMV antiviral
c1coc(-c2nc3c4ccccc4ccn3c2Cc2ccsc2)c1,/,/,/,/,/,58
COc1ccc(NC(=O)c2sc3ncnc(N4CCN(c5ccccn5)CC4)c3c2C)cc1Cl,6.6µM*,/,?,-6%,6.3µM*,?
CCOc1ccc(CCNC(=O)CCS(=O)(=O)c2ccc(C)cc2)cc1OCC,11%[0.00184 µM],-2%,-17%,32µM*,-1%,-1
CN(c1ccccc1)S(=O)(=O)c1ccc(C(=O)NCC(c2ccco2)N2CCCCC2)cc1 (configuration not stated),?,-5%,7.4µM*,-4%,?,-63*
CC1(C(=O)NCc2ccccc2)CSCC(=O)N1Cc1cccc(C(F)(F)F)c1 (configuration not stated),/,/,/,/,/,8
CCN(CC)c1ccc2c(c1)OC(N)=C(C#N)C2c1cccnc1 (configuration not stated),?,-1%,/,-30%,?,-85*
CCNC(=O)C1(C)CCN(C(=O)c2ccc3c(c2)OCO3)C1 (configuration not stated),/,/,/,/,/,-9
CN(C)/C=C/C(=O)c1ccc2noc(-c3cccc(F)c3)c2c1,-11%,-4%,?,-18%,?,?
N#Cc1ccc(N2C(=O)[C@@H]3C(C(=O)c4cnccn4)=NN[C@@H]3C2=O)cc1,3%,-3%,30%,8.9µM*,-12%,11
CCOC(=O)c1c(NC(=S)N2CCOCC2)sc2c1CCN(C(=O)OCC)C2,?,0%,?,-31%,-51%,-109*
NC(=O)c1ccc(N2CCCCCC2)c([N+](=O)[O-])c1,27%,-5%,?,3%,4%,-60*
Cc1occc1-c1nnc(SCC(=O)N2CCN(c3ccccc3)CC2)n1C,-5%,0%,?,16%,6%,-21
O=C(NCc1ccccc1CN1CCCC1)c1ccc(Cl)c(S(=O)(=O)N2CCCC2)c1,13µM*,-1%,12µM*,-17%,13µM*,-22
O=C(C=Cc1ccccc1)c1cc(Br)ccc1O,/,/,/,/,-22%,-22
CCc1c(C)nc2ncnn2c1N1CCC(C(=O)Nc2ccccc2)CC1,?,-5%,-20%,19%,?,-34
Cc1ccccc1NC(=O)NCC1CCN(C(=O)OC(C)(C)C)CC1,-19%,0%,?,3%,11%,-17
CNCCC=C1c2ccccc2C=Cc2ccccc21,/,/,/,/,?,-2
CCN(CC)S(=O)(=O)c1ccc(Nc2nc3ccccc3n3nnnc23)cc1,4.7µM*,-1%,-2%,3%,-25%,-3

# Bioassay records as filed in PubChem.
